Screening data from PubChem.
FAS TE block: blocks the thioesterase domain of human fatty acid synthase; P49327; recombinant FAS-TE, OMFH fluorogenic substrate, fluorescence endpoint; inhibition, % at 15 µM; 360,000 tested, 0.67% active; AID 602261;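 active = compounds whose normalised, plate-corrected inhibition of enzyme fluorescence in the single-dose primary screen is 50% or more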;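 note: 0% = DMSO with enzyme and 100% = substrate without enzyme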
Target sequence (P49327 whole entry, looked up, the tested form may be a part): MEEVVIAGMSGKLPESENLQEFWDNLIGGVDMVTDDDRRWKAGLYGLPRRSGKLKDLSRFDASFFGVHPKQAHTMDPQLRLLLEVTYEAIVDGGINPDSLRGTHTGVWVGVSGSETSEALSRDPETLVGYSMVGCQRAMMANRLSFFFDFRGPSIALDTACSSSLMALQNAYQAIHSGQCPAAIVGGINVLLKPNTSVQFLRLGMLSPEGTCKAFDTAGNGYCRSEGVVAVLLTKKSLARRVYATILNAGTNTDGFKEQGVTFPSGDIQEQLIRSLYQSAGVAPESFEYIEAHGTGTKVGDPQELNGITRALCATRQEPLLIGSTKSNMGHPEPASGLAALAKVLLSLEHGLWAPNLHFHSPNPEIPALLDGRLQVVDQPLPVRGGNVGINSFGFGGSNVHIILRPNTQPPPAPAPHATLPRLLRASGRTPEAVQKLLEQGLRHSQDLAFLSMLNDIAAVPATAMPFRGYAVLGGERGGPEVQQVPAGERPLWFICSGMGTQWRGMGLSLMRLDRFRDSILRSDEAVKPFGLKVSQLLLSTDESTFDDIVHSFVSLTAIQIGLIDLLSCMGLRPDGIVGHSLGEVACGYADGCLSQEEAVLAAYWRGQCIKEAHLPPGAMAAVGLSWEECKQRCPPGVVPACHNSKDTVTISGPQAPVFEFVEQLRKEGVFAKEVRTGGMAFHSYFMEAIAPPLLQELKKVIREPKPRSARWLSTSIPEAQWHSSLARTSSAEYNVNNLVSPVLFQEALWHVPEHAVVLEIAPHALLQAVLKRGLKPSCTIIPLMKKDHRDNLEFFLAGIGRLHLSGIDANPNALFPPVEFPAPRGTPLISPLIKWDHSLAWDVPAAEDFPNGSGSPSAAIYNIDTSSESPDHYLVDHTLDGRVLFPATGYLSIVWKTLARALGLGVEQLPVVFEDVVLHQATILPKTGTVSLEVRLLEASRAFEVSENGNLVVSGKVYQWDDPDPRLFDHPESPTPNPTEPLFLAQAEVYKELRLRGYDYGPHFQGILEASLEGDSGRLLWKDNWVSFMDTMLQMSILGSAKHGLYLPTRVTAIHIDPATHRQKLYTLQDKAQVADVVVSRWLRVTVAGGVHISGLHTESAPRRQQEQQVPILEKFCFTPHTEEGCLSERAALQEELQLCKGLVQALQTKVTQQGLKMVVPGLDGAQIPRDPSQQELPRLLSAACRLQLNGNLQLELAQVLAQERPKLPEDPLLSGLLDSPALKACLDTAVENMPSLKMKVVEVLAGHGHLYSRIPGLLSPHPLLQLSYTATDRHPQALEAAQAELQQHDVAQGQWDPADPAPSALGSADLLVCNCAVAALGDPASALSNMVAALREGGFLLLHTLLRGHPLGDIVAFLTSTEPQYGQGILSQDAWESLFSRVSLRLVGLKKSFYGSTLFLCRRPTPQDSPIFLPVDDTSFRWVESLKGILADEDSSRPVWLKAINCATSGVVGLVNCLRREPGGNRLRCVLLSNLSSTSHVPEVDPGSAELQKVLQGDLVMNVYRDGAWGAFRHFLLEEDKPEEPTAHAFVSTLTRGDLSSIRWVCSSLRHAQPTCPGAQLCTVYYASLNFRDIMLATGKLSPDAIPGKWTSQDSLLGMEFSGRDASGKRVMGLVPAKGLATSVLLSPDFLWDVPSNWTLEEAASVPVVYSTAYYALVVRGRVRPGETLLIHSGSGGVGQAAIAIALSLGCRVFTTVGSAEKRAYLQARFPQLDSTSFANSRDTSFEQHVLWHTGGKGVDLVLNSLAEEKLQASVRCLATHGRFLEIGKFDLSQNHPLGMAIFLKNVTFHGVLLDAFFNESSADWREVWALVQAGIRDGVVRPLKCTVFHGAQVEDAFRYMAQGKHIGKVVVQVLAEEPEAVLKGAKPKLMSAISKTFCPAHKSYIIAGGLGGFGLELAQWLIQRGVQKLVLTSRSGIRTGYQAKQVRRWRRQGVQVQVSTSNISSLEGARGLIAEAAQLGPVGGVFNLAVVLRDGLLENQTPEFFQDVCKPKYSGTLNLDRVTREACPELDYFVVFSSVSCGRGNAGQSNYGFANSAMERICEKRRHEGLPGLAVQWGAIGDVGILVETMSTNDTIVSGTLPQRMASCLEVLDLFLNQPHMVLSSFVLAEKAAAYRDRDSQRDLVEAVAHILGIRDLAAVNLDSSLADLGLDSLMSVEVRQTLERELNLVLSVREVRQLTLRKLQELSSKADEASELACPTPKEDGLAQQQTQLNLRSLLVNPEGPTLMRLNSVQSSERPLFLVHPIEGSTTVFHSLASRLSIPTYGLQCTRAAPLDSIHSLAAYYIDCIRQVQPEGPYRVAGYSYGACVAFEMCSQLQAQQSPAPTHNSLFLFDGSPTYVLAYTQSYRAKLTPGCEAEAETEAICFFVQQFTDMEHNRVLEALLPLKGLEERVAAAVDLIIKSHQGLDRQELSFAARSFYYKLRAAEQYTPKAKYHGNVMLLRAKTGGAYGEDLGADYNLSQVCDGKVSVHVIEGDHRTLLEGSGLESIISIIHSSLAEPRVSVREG
NPR1 activator: GC-A (human) enzyme activation; P16066; HEK293 GC-A cells, cGMP TR-FRET, EC30 ANP; 0% at EC30 ANP, 100% saturating ANP; activation, % at 10 µM; 370,000 tested, 0.14% active; AID 1671463; in the data active = activation above about 40%
aDG glyco up: alpha-DG glycosylation activation. Pro5-aDG cells, alpha-DG glycosylation AlphaScreen (IIH6); 0% Pro5, 100% B10-LARGE cell signal. activation, % at 10 µM. 360,000 tested, 0.22% active;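 active = activation of at least 8% versus controls, or a plate z-score of at least 8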;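 note: Pro5 are CHO cells carrying HIG-tagged alpha-DG that lacks glycosylation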
GC-B act: GC-B (human) receptor activation | P20594 | HEK293-GC-B cells, CNP EC30, cGMP TR-FRET; 0% at EC30 CNP, 100% saturating CNP | activation, % at 10 µM | 370,000 tested, 0.11% active | AID 1920062;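 active = activation at 10 µM reaching about 35% in either raw or pattern-adjusted values, limit read from the data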
FAS-TE inh conf: FAS thioesterase (human) inhibition, confirmation; AID 624325; inhibition, % at 15 µM; shares compounds with FAS TE block; recombinant FAS-TE, OMFH fluorogenic substrate, fluorescence; 2,300 tested, 45% active;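 active = compounds inhibiting the enzyme by at least 50% at 15 µM in any one of the replicates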;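 note: 0% = enzyme with DMSO only and 100% = wells lacking enzyme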
An asterisk follows results filed as active; x = not tested or not shown. An excerpt weighted towards active compounds, which were near 1.1% of everything screened.

SMILES	FAS TE block	NPR1 activator	aDG glyco up	GC-B act	FAS-TE inh conf
CCN(CC)C(=O)C1CCCN(c2ccc([N+](=O)[O-])cc2/C=N/NC(=O)c2cccc(Br)c2)C1 (stereo not drawn)	86*	-10	0	-6	17
CC(C)c1ccc(/C=N/NC(=O)CN(c2cccc(Cl)c2Cl)S(C)(=O)=O)cc1	57*	-6	2	1	58*
Nc1ccn([C@@H]2O[C@H](C(=O)N[C@H](Cc3ccccc3)C(=O)N3CCN(C(=O)N4CCCCC4)CC3)[C@@H](O)[C@H]2O)c(=O)n1	x	-3	x	-4	x
O=[N+]([O-])c1ccc(Sc2ccccc2)nc1	6	6	0	-1	x
CCN1CCc2c(sc(NC(=O)c3ccc(S(=O)(=O)N4CCOCC4)cc3)c2C(=O)OC)C1	-2	5	0	-3	x
O=C(Nc1cccc(C(=O)O)c1)/C(=C/c1ccc([N+](=O)[O-])cc1)NC(=O)c1ccccc1	23	-3	0	-1	x
CCOC(=O)c1sc2nc3c(SCC(=O)O)cc(C(=O)c4ccccc4O)cn3c(=O)c2c1C	7	-14	1	-3	x
CCCCn1c(=O)[nH]c(=O)c2c1nc(-c1ccc(OCCC)c(OCC)c1)n2C	-16	-3	0	-5	x
COc1ccc2[nH]c3c(c2c1)CCN1C(=O)C(CC(=O)NCCc2ccccn2)C[C@H](C(=O)N2CCCCC2)[C@@]31CCc1ccccc1 (stereo partly drawn)	13	-9	0	-7	x
CCOC1=C2CN(S(=O)(=O)c3ccccc3)[C@H](c3ccccc3)C[C@H]2n2c(=O)n(-c3ccccc3)c(=O)n2C1	80*	-2	0	-3	13
COc1ccc2c(c1)OC[C@H]1[C@H]2N2C(=O)c3cc(OC)ccc3NC(=O)[C@@]2(C)[C@H]1c1ccccc1	95*	-5	0	6	54*
CCCCN(CCCNC(=O)c1c(C)cc(=O)oc1C)c1ccccc1	51*	5	0	-1	7
Cc1ccccc1NC(=S)N=Nc1c(O)n(C)c2ccc(S(=O)(=O)N3CCOCC3)cc12	21	-1	0	0	x
COc1cc(OC)c(C2=NOC(C(=O)N3CCc4ccccc4C3)C2)cc1Cl (stereo not drawn)	80*	-4	0	-5	60*
O=c1c(Cl)c(Cl)cnn1Cc1ccc(F)cc1	-1	6	0	4	x
COc1ccc2[nH]c3c(c2c1)CCN1C(=O)C(CC(=O)NCCc2ccccn2)C[C@H](C(=O)N2CCOCC2)[C@@]31CCC1CCCC1 (stereo partly drawn)	61*	1	0	-4	46*
COc1ccc(C2=NN(C(=O)CSc3nc(=O)n4cccc(C)c4n3)C(c3ccc(C)cc3)C2)cc1 (stereo not drawn)	90*	1	0	2	35
CCN1CCN(C(=O)c2cc3cc([N+](=O)[O-])ccc3oc2=O)CC1	2	5	0	1	x
O=C(CSc1nnc(-c2ccccc2)n1Cc1ccco1)Nc1ccc(OCc2ccccc2)cc1	x	-2	x	7	x
Cc1ccc([N+](=O)[O-])cc1NC(=O)CCCOc1ccccc1	68*	9	0	4	32*
O=C(NCc1ccc(F)c(F)c1)C1CCC(CNS(=O)(=O)c2cccc3cccnc23)CC1 (stereo not drawn)	x	-1	x	8	x
O=C(NCC1CCN(C(=O)C(=O)c2cccs2)CC1)c1ccncc1	x	0	x	3	x
CCOc1ccc(NC(=O)Nc2ccc3nsnc3c2)cc1	-1	1	1	10	x
Cc1ccc(-c2cc(C(F)F)n3ncc(C(=O)N4CCc5ccccc54)c3n2)cc1	52*	-9	0	-2	5
Cc1cc(NC(=O)c2ccc(Cl)cc2)c(C)cc1O	1	-2	0	3	x
SMILES	FAS TE block	NPR1 activator	aDG glyco up	GC-B act	FAS-TE inh conf
Cc1ccn2c(=O)nc(SCC(=O)N3N=C(c4cccs4)CC3c3ccc(F)cc3)nc2c1 (stereo not drawn)	54*	-4	0	-3	46*
O=C(NCCc1ccc(F)cc1)c1ccc([N+](=O)[O-])cc1	28	2	0	2	x
COC(=O)C1=C(C)N(C)C(=NCC2CC2)NC1c1ccc(Cl)cc1 (stereo not drawn)	x	-14	x	-14	x
N#Cc1cc(-c2ccccc2)cn(Cc2c(Cl)cccc2Cl)c1=O	62*	-6	0	-4	25*
O=C1CN(C(=O)CSc2nc3cc(Cl)ccc3c(=O)n2Cc2ccccc2)c2ccccc2N1	76*	-34	-1	-20	20
Cc1ccc(NC(=O)Nc2ccc3c(c2)[C@]2(CC(=O)N(CC(C)C)C2c2ccccc2)C(=O)N3C)cc1Cl (stereo partly drawn)	x	-5	x	11	x
C=CCC[C@@H](Cc1ccc(F)cc1)C(=O)OC[C@H](Cc1c[nH]c2ccccc12)NC(=O)[C@H](CC=C)CC(=O)NCCO	57*	-1	0	-7	68*
CCOc1ccccc1NC(=O)c1nc(S(=O)(=O)Cc2ccccc2)ncc1Cl	60*	-36	-1	-14	59*
O=C(Cc1ccc([N+](=O)[O-])cc1)Nc1ccc2c(c1)CCC2	17	3	0	0	x
Cc1cccc(C2=NN(c3ccc(Br)cc3)[C@@H](C(=O)N3CCOC3=O)[C@@H]2c2ccc([N+](=O)[O-])cc2)c1	85*	-1	0	0	13
CCOC(=O)c1c(-c2ccccc2)csc1NC(=O)c1cc(S(=O)(=O)N2CCOCC2)ccc1C	52*	6	1	2	17
COC(=O)Nc1cc([N+](=O)[O-])ccc1OC	-12	0	0	2	x
COc1ccccc1CNC(=O)c1cc(S(=O)(=O)N2CCN(c3ccccc3)CC2)ccc1Cl	65*	0	0	4	25
CC[C@@]12C(=O)N(c3cccc(F)c3)C(=O)N1[C@H](c1ccc(Br)cc1)[C@@H]1C(=O)N(C(C)(C)C)C(=O)[C@@H]12	17	-9	0	-9	x
CCCCC(=O)Nc1ncc(S(=O)(=O)c2ccc([N+](=O)[O-])cc2)s1	4	2	0	5	x
O=C(NCc1ccc2c(c1)OCO2)C1CC(c2ccc(Cl)cc2)=NO1 (stereo not drawn)	-8	-8	0	-5	x
O=C1[C@@H]2[C@@H](CN3CN(c4ccccc4)N=C(c4ccccc4)[C@@]23c2ccccc2)C(=O)N1c1ccccc1	57*	-2	0	-3	15
O=C1c2ccccc2C(=O)N1CCCCN(C(=O)c1ccc([N+](=O)[O-])cc1)c1ccc(Cl)cc1	-45	-11	0	-6	x
CC(C)C[C@H]1C(=O)N2CCC[C@H]2[C@]2(O)O[C@](NC(=O)[C@@H]3C=C4c5cccc6[nH]c(Br)c(c56)CC4N(C)C3)(C(C)C)C(=O)N12 (stereo partly drawn)	76*	6	0	-1	24
COc1ccc([C@@H]2[C@@H]3C(=O)N(C(C)(C)C)C(=O)[C@@H]3[C@]3(Cc4ccccc4)C(=O)N(c4cccc(F)c4)C(=O)N23)cc1	52*	-1	0	-10	-4
COc1cc(NC(=O)CCC2CCCC2)cc(-n2cnnn2)c1	60*	11	0	10	12
Cc1ccccc1C(=O)NC1CCCCN(Cc2cccc(C(F)(F)F)c2)C1=O (stereo not drawn)	x	1	x	-1	x
O=C(O)CSc1cc(C(=O)c2ccccc2O)cn2c(=O)c3c(-c4ccccc4)csc3nc12	70*	-9	0	-9	79*
